Screening data from PubChem BioAssay.
An excerpt weighted towards active compounds, which were near 6.4% of everything screened.
KinaseGlo FLuc = counter-screen: inhibitors of Kinase-Glo firefly luciferase. Q27757. Kinase-Glo luciferase, ATP luminescence, 8 min. Potency, µM (series often up to 38.3 µM), without a hit: at the highest dose activity change, negative = inhibition, hits mostly inhibitors. 0.28% of 200,000 active. AID 1379; further: nearly all actives have a fitted effect of over 60% in size
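Recombinant Kinase-Glo luciferase, 10 uM ATP (linear range), luciferin; imidazole pH 7.2 / KCl / MgCl2 / Tween / BSA buffer; 8 min RT; luminescence.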
RORg inh = ROR gamma (mouse) transcription inhibition. Drosophila S2 Gal4-RORgamma UAS-luciferase reporter, 20 h. Potency, µM (top dose mostly 53.6 µM), for the others: at the top dose activity change, negative = inhibition, hits mostly inhibitors. 5.4% of 310,000 active. P51450. AID 2551; further: nearly all actives have a fitted effect of over 60% in size
Target sequence (P51450 whole entry, looked up, the tested form may be a part): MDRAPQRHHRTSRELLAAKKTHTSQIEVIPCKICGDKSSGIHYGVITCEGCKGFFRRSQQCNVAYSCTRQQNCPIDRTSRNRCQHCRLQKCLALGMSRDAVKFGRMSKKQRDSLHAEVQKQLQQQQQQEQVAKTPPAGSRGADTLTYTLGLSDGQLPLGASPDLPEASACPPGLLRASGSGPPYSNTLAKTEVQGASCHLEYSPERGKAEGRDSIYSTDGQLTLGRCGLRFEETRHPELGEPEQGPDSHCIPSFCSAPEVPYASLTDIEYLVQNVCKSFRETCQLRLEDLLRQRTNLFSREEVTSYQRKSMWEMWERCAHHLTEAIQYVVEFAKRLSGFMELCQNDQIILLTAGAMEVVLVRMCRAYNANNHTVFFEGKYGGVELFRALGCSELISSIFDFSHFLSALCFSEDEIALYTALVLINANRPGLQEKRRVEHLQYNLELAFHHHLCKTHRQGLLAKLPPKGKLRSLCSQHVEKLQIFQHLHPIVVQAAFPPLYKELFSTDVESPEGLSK
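In this cell-based reporter format, copper sulfate (700 uM final) drives Gal4–ROR gamma fusion expression from a metallothionein promoter in Drosophila Schneider cells; compounds preincubated 1 hr, reporter read after 20 hr at ambient temperature.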
VP16 counter = inhibits Gal4-VP16 luciferase reporter, ROR gamma counter-screen. Drosophila S2 Gal4-VP16 UAS-luciferase, luminescence, 20 h. Potency, µM (highest dose often 53.6 µM), for inactives: at the highest dose activity, negative = inhibition, actives largely listed as inhibitors. 3.5% of 310,000 active. AID 2546;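 further: Gal4-VP16 expression switched on by copper sulfate through the metallothionein promoter; nearly all actives have a fitted effect of over 50% in size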
An asterisk follows results filed as active; ? = inconclusive; / = not tested or not shown; [ ] = another dose, or the depositor's remark. The call rests on the fitted dose curve; in most records, active means well fitted curve in the direction sought with a large enough effect; inconclusive means small, poorly fitted or top-dose-only effect, or another doubt; inactive means no such curve, though single readings can be large; an effect the other way counts as inactive or inconclusive. On the % scale 0 is the no-effect control and ±100 the full control effect; potency means the concentration at half of the fitted maximal effect.

SMILES	KinaseGlo FLuc	RORg inh	VP16 counter
CCOc1cc(NC(=O)CCl)c(OCC)cc1NC(=O)CCl	/	13µM*	20µM*
Cc1cccc(NC(=O)NC(=O)c2ccccc2)n1	?	8%	28%
Nc1nc(SCc2ccccc2)ns1	2%	?	?
O=C(Nc1cccc(F)c1)NC1(C(=O)N2CCOCC2)CCCCC1	0%	46%	5%
Cc1[nH]n(C(N)=S)c(=O)c1N=Nc1ccc2ccccc2c1	1%	1µM*	4µM*
CCOc1cc(NC(=S)NCC2CCCO2)c(OCC)cc1NC(=O)c1ccccc1F (centres undefined)	2%	3.2µM*	7.9µM*
Cc1ccc(NC(=O)c2cccc(Cl)c2)nc1	11µM*	20%[10 µM]	-3%
COCC(C)n1c(C)cc(C(=O)COC(=O)c2c(C)nn(-c3ccccc3)c2C)c1C (centres undefined)	-2%	31%	-2%
CCN(C1CCCCC1)S(=O)(=O)c1ccc(S(=O)(=O)NCCc2ccncc2)cc1	-6%	?	-8%
CCc1nc(N2CCCCC2C)c2oc3ccccc3c2n1 (centres undefined)	1%	18µM*	?
O=C(O)C1CC(=O)N(c2ccc(OCc3ccccc3Cl)cc2)C1 (centres undefined)	2%	14µM*	?
C=CCNC(=S)NCC	/	-18%	-10%
COc1ccc(Cc2nc3ccc(C(=O)NC(C)Cc4ncccc4C)cc3o2)cc1OC (centres undefined)	/	?	-7%
COCc1cc(/C=N\NC(=O)COc2ccccc2)ccc1OC	0%	8%	12%
CCN(CC)CCNC(=O)CNC(=O)c1nn(-c2ccc(OC)c(OC)c2)c(=O)c2ccccc12	/	-10%	-3%
CCCn1c(SCC(=O)NCc2ccc(Cl)cc2)n[nH]c1=O	1%	-5%	1%
COC(=O)C1=C(C(=O)OC)[C@@H]2N(C)c3ccccc3[C@@]23C[C@@H](C(=O)OC)N(S(=O)(=O)c2ccc(C#N)cc2)C3=N1	-7%[7.66 µM]	/	/
COc1ccc(Nc2cc(=O)n(C3CCCCC3)c(=O)[nH]2)c(OC)c1	-9%	21%	3%
O=C(/C(=N/N=C/c1ccc(O)c(O)c1O)c1ccccc1)c1ccccc1	-5%	?	10µM*
Cc1cccc(-n2c(=O)c3c4c(sc3n3c(=S)[nH]nc23)CCC4)c1	1%	?	?
COc1ccc(N(Cc2cc(=O)[nH]c3ccccc23)C(=O)CCl)cc1	/	-12%[1.91 µM]	?
CC(C)(C)OC(=O)NCc1ccc(CNC(=O)c2[nH]cnc2C(=O)N[C@@H](Cc2ccccc2)C(=O)OCc2ccccc2)cc1	/	11µM*	?
Cc1cccc(C)c1NC(=S)NN(Cc1ccccc1)c1ccccc1	-1%	5µM*	?
CNC(=O)CC1C(=O)N(c2ccc(OC)cc2)C(=S)N1NC(=O)c1cccc(F)c1 (centres undefined)	/	7.1µM*	?
CCOc1ccc2cc(C3CC(c4ccco4)=NN3S(C)(=O)=O)c(Cl)nc2c1 (centres undefined)	/	25%	8%
SMILES	KinaseGlo FLuc	RORg inh	VP16 counter
O=C(O)C1CCN(Cc2cccnc2)CC1	0%	32%	-8%
Fc1ccccc1/C=N/NC(=S)Nc1ccc(Cl)cc1Cl	2%	0.63µM*	1.3µM*
COc1cc(OC)cc(C(=O)NNC(=S)NCc2ccco2)c1	-1%	-41%	-21%
CCOC(=O)c1oc2cc(C)cc(C)c2c1C	/	?	13%
O=C(NCCc1ccc(C(F)(F)F)cc1)C1CCC(=O)N(CCCc2ccccc2)C1 (centres undefined)	/	44%	-5%
Cc1ccc2c(c1)-c1[nH]c(=S)ncc1CS2	-2%	2.2µM*	-13%
CSc1nnc(-c2ccccc2N=Cc2c(C)[nH]n(-c3ccccc3)c2=O)c(=O)[nH]1	-3%	?	-5%
CCCCN(CCCC)C(=O)CSc1nnc2n(C)c(=O)c3c4c(sc3n12)CCCC4	-2%	?	4.5µM*
CC(C)(C)c1ccc(C(=O)N2CCN(CCNC(=O)C(=O)NCc3ccccc3)CC2)cc1	1%	?	-25%
CC1CCCN(C(=S)NC2CCCC2)C1 (centres undefined)	0%	?	-8%
CN(Cc1ccco1)c1ncnc2ccc(-c3ccccc3C#N)cc12	/	-5%	0%
O=[N+]([O-])c1ccc(/C=C/c2ccc3cccc([N+](=O)[O-])c3n2)cc1	2%	?	-27%
C=CCn1c(-c2c[nH]c3ccccc23)n[nH]c1=S	-5%	3%[10 µM]	?
Cc1ccc(C)c(N(C(=O)c2ccco2)C(C(=O)NC2CCCC2)c2ccco2)c1 (centres undefined)	/	1%	-3%
COc1ccc(C(=O)CSc2nnc(NC(=O)C3CC(=O)N(c4ccccc4C)C3)s2)cc1 (centres undefined)	4%	-5%	8%
COC1c2ccccc2C(=O)N1CCc1ccc(Cl)cc1 (centres undefined)	/	25%	7%
CC(=O)NC(NC(=S)Nc1ccc(N=Nc2ccccc2)cc1)C(Cl)(Cl)Cl (centres undefined)	1%	7.1µM*	5µM*
Cc1cc(C)c(NC(=O)Nc2ccc3c(c2)OCO3)c(C)c1	/	32%	-16%
CN1CCN(C(=O)CCN2C(=O)/C(=C\c3ccccc3F)SC2=S)CC1	/	5.6µM*	-17%
Nc1ccc(C(=O)Nc2cccc(N)c2)cc1	/	2%	-18%
Cc1ccsc1/C=N/NC(=O)c1cccnc1	/	?	13µM*
O=C(NC(=S)Nc1ccc(N2CCCCC2)cc1)c1ccco1	-1%	7.1µM*	20µM*
Cc1ccc(OCC(=O)OCC(=O)c2ccccc2)cc1C	/	-12%	-14%
COc1cc(NC(=O)Cn2cnc(S(=O)(=O)N3CCC(C)CC3)c2)cc(OC)c1OC	/	17%	-5%
O=C(CN1C2=NCCN2c2ccccc21)c1ccc(Br)s1	1%	-26%	3%
SMILES	KinaseGlo FLuc	RORg inh	VP16 counter
COc1cc(/C=N/Nc2ccc(Cl)c(C(=O)O)c2)ccc1OC(=O)c1ccc(F)cc1	/	-29%	7%
COC(=O)NNC(=S)Nc1ccc(Br)cc1	-2%	14µM*	-15%
CC(C)(C)OC(=O)N/N=C/c1ccc(N2CCOCC2)s1	-1%	22%	3%
O=C(N/N=C/c1ccc(OC(F)F)cc1)c1ccc(CSc2nc3ccccc3[nH]2)cc1	-3%	20%	-2%
COc1cc2[nH]c(=S)n(NC(=O)CC(C)C)c(=O)c2cc1OC	4%	0%	-4%
C=CCOC(=O)N[C@H](/C(C(=O)OC)=C(\C)NCc1ccccc1)c1cccc(F)c1	-5%	-3%	-25%
C=CCNc1nc2c(c(=O)n(C)c(=O)n2C)n1CC	-1%	-5%	-12%
CCc1ccc(NC(=O)C2C3/C=C\CCCCC32)cc1 (centres undefined)	2%	-11%	-8%
Cc1ccc(C(=O)CSc2nnnn2C(C)C)c(C)c1	1%	11µM*	13µM*
Cc1ccc(C(=O)CN2/C(=C(\O)c3ccccc3)C(=O)c3ccccc3S2(=O)=O)c(C)c1	2%	13µM*	?
CCOC(=O)c1nnc(-c2ccccc2)nc1Oc1ccc(Cl)cc1	2%	20µM*	10µM*
NC(=O)N/N=C\c1ccc([N+](=O)[O-])o1	1%[17.1 µM]	?	-7%[17 µM]
Cc1ccc2[nH]c(C)c(CCNC(=O)c3c(N)no[n+]3[O-])c2c1	-1%	22%	-1%
COc1ccc(NC(=S)N(CCN2CCOCC2)Cc2ccccc2F)cc1	3%	?	7%
O=C(CN1CCN(c2ccccn2)CC1)Nc1nc2ccccc2s1	/	37%	-1%
CCOc1ccc(C(=O)CCN2CCCCC2)cc1	-1%	33%	-9%
NC(=O)c1cc(S(=O)(=O)NCCc2ccc(S(N)(=O)=O)cc2)cs1	/	-5%	-3%
CC(C)c1nnc(NC(=O)c2nc(S(=O)(=O)Cc3ccc(F)cc3)ncc2Cl)s1	/	11µM*	?
